Measured values reported in the supplement of paper PMC10849652.
About 7,900 targets were measured; listed, in parts, are those with a hit and a random draw of the rest. About 0.6% of all pairs of compound and target were hits.

compound: CON(C)C(=O)N1N=C(c2cc(F)ccc2F)S[C@@]1(CCCN)c1ccccc1 [filanesib]; assay: log2 fold change, soluble protein after heating vs DMSO (PISA); higher = thermal stabilisation; K562 cells, 10 uM, 30 min; active = over 0.2 and 3.5 SD of the protein, either way, in both replicates (recomputed)
Summary of the method: (§1)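 Quantification of soluble protein used TMTpro 16plex LC-MS/MS, with channel sums equalised. Samples were the supernatant after 21,000xg for 90 min of pooled aliquots from K562 cells (2×10^6 cells/mL) treated with 10 μM compound for 30 min, heated for 3 min over 48°C-58°C, and extracted in PBS with 0.5% NP-40 at 4°C. Values, from duplicates, describe thermal stability against control samples on a log2 fold-change scale.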

Chain of UniProt Q10589 (Q10589 whole entry, looked up): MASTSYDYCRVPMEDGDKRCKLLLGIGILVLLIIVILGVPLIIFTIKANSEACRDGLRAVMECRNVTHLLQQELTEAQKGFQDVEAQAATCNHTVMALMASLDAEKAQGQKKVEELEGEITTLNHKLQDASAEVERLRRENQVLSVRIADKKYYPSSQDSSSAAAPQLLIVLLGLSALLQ
Chain of UniProt O94973 (O94973 whole entry, looked up): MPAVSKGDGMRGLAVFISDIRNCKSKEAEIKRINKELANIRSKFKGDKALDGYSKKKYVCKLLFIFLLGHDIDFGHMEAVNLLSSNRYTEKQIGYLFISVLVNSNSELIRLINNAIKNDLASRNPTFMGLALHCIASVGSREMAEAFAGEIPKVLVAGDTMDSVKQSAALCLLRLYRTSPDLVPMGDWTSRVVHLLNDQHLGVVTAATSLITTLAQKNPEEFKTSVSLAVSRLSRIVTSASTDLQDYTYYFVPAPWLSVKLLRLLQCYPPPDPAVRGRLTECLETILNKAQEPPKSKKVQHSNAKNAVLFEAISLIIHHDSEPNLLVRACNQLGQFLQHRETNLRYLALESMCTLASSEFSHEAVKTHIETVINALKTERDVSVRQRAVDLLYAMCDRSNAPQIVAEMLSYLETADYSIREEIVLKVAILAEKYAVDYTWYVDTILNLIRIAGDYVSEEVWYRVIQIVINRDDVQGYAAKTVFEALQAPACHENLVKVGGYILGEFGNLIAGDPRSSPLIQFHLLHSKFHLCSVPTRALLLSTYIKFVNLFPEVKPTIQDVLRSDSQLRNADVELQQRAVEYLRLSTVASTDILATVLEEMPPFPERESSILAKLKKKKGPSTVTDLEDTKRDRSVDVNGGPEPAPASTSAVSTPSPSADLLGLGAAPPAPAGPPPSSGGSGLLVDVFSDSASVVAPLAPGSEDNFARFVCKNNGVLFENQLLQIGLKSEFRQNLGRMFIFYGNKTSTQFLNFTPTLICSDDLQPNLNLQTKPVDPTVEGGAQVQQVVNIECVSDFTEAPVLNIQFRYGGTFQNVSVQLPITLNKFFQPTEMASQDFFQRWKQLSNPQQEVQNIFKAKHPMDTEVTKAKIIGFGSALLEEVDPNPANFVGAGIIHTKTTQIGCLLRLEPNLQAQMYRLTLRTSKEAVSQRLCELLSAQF
Chain of UniProt Q9NSY1 (Q9NSY1 whole entry, looked up): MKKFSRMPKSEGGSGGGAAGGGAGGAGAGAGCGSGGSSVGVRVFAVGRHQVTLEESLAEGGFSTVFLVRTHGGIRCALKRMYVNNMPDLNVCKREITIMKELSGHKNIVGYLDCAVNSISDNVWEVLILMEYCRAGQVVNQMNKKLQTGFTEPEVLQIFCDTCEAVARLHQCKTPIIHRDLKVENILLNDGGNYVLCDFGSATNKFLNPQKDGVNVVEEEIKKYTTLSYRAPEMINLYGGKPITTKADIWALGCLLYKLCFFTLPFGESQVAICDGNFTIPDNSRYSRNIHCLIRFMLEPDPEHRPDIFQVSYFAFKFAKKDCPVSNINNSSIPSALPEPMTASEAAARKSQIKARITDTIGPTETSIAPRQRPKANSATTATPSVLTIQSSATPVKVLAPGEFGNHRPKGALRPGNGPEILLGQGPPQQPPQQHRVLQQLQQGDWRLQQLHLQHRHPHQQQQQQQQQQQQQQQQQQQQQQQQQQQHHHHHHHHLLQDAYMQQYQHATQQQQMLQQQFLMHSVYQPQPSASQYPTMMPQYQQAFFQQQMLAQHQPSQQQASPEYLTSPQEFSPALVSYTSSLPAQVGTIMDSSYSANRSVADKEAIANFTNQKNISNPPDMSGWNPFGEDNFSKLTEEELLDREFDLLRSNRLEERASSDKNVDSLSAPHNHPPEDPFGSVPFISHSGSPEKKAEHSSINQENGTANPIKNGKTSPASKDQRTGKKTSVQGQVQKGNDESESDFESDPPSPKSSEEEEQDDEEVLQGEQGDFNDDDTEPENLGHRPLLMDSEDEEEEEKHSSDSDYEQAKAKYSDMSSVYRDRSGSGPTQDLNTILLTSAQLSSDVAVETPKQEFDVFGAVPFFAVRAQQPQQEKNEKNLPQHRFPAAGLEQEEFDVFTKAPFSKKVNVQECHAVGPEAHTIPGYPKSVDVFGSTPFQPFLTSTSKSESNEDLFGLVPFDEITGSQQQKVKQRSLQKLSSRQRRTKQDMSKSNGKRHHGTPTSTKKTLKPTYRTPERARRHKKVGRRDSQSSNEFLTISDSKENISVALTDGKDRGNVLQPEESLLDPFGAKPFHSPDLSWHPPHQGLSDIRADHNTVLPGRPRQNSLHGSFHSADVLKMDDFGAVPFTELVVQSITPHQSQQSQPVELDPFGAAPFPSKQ
Chain of UniProt P54709 (P54709 whole entry, looked up): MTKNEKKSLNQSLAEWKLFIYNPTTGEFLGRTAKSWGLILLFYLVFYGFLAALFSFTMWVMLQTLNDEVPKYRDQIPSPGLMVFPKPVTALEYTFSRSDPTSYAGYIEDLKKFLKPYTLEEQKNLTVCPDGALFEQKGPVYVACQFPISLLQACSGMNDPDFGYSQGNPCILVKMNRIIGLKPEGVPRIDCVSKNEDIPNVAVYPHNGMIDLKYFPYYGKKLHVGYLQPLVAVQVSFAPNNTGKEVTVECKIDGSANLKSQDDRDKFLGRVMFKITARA
Chain of UniProt Q8IUR7 (Q8IUR7 whole entry, looked up): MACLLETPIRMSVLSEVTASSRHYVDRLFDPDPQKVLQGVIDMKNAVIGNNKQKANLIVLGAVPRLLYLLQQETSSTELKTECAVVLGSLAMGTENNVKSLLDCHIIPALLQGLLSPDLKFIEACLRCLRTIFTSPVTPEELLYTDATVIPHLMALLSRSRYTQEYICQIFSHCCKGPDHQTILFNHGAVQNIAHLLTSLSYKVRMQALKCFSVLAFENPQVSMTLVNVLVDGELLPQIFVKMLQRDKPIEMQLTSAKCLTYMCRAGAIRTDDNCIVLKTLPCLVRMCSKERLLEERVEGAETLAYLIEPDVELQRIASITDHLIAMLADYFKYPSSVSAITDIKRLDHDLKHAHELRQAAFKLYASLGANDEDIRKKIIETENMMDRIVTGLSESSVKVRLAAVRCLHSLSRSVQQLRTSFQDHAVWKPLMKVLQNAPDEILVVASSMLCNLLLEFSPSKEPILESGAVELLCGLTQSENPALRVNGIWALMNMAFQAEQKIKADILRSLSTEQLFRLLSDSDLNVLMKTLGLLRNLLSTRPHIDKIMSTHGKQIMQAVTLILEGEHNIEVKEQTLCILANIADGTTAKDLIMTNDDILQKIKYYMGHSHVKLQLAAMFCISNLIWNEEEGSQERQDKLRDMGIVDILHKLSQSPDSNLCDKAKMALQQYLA
Chain of UniProt P36405 (P36405 whole entry, looked up): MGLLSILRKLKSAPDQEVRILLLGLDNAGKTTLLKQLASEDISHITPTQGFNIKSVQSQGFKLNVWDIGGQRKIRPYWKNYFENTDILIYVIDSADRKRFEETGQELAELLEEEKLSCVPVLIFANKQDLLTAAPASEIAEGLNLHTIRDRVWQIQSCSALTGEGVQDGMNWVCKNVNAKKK
Chain of UniProt P02749 (P02749 whole entry, looked up): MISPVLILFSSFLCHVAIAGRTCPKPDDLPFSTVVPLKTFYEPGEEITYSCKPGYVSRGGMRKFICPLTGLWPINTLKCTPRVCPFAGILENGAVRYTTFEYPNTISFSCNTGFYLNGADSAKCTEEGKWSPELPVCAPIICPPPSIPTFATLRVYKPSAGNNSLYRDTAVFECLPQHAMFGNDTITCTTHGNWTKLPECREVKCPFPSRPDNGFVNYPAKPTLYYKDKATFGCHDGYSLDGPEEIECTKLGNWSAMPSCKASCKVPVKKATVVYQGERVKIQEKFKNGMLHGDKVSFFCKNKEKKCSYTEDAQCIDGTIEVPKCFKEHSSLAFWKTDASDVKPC
Chain of UniProt Q9UHQ4 (Q9UHQ4 whole entry, looked up): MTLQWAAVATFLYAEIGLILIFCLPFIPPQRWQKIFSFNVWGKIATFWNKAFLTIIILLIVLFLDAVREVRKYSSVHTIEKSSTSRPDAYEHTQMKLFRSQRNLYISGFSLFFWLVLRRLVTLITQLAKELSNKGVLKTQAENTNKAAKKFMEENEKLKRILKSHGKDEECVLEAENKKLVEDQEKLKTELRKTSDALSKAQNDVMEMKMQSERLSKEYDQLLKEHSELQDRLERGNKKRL
Chain of UniProt Q5JTZ9 (Q5JTZ9 whole entry, looked up): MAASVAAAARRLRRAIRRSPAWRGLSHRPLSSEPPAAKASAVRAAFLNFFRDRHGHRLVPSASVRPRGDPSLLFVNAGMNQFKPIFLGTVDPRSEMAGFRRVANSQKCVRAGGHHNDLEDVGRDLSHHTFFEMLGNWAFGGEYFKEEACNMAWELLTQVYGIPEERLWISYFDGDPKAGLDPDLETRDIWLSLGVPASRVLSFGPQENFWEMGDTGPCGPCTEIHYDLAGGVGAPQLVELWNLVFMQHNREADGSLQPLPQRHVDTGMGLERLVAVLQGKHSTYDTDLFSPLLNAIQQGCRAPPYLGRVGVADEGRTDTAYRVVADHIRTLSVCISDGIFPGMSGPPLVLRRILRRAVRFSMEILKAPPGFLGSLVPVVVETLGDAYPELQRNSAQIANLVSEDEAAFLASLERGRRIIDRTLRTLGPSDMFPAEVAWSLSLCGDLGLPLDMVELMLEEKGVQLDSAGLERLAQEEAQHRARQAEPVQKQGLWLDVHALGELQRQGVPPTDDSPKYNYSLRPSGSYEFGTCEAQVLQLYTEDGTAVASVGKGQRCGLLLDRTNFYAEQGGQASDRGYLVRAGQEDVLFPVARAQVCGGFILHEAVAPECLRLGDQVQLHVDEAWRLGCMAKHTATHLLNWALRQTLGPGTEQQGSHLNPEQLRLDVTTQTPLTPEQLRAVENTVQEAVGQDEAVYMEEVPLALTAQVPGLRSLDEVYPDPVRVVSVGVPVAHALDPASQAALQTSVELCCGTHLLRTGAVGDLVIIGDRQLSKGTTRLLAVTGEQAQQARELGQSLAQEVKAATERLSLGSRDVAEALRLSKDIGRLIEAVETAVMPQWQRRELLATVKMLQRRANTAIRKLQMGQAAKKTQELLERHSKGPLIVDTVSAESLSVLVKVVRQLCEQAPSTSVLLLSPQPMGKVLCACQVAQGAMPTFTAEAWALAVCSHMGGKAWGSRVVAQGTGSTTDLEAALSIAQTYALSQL

log2 fold change, inactive:
BLVRB (UniProt P30043) -0.073, ARL3 (UniProt P36405) -0.017, AGRN (UniProt O00468) 0.014, AARS2 (UniProt Q5JTZ9) -0.159, AP2A2 isoform 2 (UniProt O94973) 0.064, ATOX1 (UniProt O00244) -0.122, ATP6V0A1 isoform 3 (UniProt Q93050) -0.105, ALG3 (UniProt Q92685) -0.095, APOH (UniProt P02749) -0.156, ATP12A isoform 2 (UniProt P54707) -0.015, AGPS (UniProt O00116) -0.145, ATP1A1 (UniProt P05023) 0.013, BZW2 (UniProt Q9Y6E2) -0.05, ACIN1 (UniProt Q9UKV3) 0.073, BMP2K (UniProt Q9NSY1) -0.019, AIFM2 (UniProt Q9BRQ8) -0.025, ATP1B3 (UniProt P54709) 0.073, BECN1 (UniProt Q14457) -0.005, ATP6V1H (UniProt Q9UI12) -0.106, ATAD3B (UniProt Q5T9A4) 0.089, ADRM1 (UniProt Q16186) 0.008, BRD3 (UniProt Q15059) 0.297, ASNS (UniProt P08243) -0.073, AGPAT3 isoform 3 (UniProt Q9NRZ7) -0.106, BUB1B isoform 3 (UniProt O60566) 0.103, ARMC8 (UniProt Q8IUR7) 0.048, BCAP29 isoform 2 (UniProt Q9UHQ4) -0.047, ATG4B isoform 2 (UniProt Q9Y4P1) -0.142, BST2 (UniProt Q10589) -0.05, AKAP8 (UniProt O43823) 0.035, BZW1 isoform 3 (UniProt Q7L1Q6) -0.069, ANKRD29 (UniProt Q8N6D5) -0.122, AGPAT5 (UniProt Q9NUQ2) -0.153, ASH2L (UniProt Q9UBL3) 0.044, AGPAT1 (UniProt Q99943) 0.001

compound: CO[C@H]1C[C@@H]2CC[C@@H](C)[C@@](O)(O2)C(=O)C(=O)N2CCCC[C@H]2C(=O)O[C@H]([C@H](C)C[C@@H]2CC[C@H](n3cnnn3)[C@H](OC)C2)CC(=O)[C@H](C)/C=C(\C)[C@@H](O)[C@@H](OC)C(=O)[C@H](C)C[C@H](C)/C=C/C=C/C=C/1C [zotarolimus]; assay: as above
Summary of the method: as §1

log2 fold change, inactive:
BLVRB (UniProt P30043) 0.024, ARL3 (UniProt P36405) -0.006, AGRN (UniProt O00468) -0.001, AARS2 (UniProt Q5JTZ9) 0.029, AP2A2 isoform 2 (UniProt O94973) 0.003, ATOX1 (UniProt O00244) 0.113, ATP6V0A1 isoform 3 (UniProt Q93050) 0.073, ALG3 (UniProt Q92685) 0.06, APOH (UniProt P02749) -0.696, ATP12A isoform 2 (UniProt P54707) -0.015, AGPS (UniProt O00116) 0.05, ATP1A1 (UniProt P05023) 0.002, BZW2 (UniProt Q9Y6E2) 0.02, ACIN1 (UniProt Q9UKV3) 0.028, BMP2K (UniProt Q9NSY1) 0.029, AIFM2 (UniProt Q9BRQ8) 0.097, ATP1B3 (UniProt P54709) -0.034, BECN1 (UniProt Q14457) -0.142, ATP6V1H (UniProt Q9UI12) 0.055, ATAD3B (UniProt Q5T9A4) -0.064, ADRM1 (UniProt Q16186) 0.057, BRD3 (UniProt Q15059) -0.077, ASNS (UniProt P08243) -0.002, AGPAT3 isoform 3 (UniProt Q9NRZ7) 0.048, BUB1B isoform 3 (UniProt O60566) 0.014, ARMC8 (UniProt Q8IUR7) 0, BCAP29 isoform 2 (UniProt Q9UHQ4) -0.022, ATG4B isoform 2 (UniProt Q9Y4P1) 0.048, BST2 (UniProt Q10589) 0.041, AKAP8 (UniProt O43823) -0.105, BZW1 isoform 3 (UniProt Q7L1Q6) 0.052, ANKRD29 (UniProt Q8N6D5) 0.011, AGPAT5 (UniProt Q9NUQ2) 0, ASH2L (UniProt Q9UBL3) 0.096, AGPAT1 (UniProt Q99943) -0.048
